Results published in article PMC8384837, “Expanding the binding specificity for RNA recognition by a PUF domain”.

What was measured:
Assay in all cases: yeast three-hybrid, YBZ-1, SC-Leu-His + 0.5 mM 3-AT, 4 days
Details in all cases: tags: N-Gal4 AD-HA kept; label: inside an RPR1-promoter hybrid RNA with tandem MS2 sites; ssRNA
[1] = target: PUM1 PUF domain R8-KWL (Homo sapiens, UniProt Q14671 828-1176, N1122K;Y1123W;Q1126L)
How it was run: (§1)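 Each repeat of the Pumilio-1 PUF domain was randomized at its three base-contacting residues, and these libraries were co-expressed from a centromeric plasmid with matching RNA elements in strain YBZ-1. After four days on SC-Leu (input) or SC-Leu-His + 0.5 mM 3-AT (selection), the repeat regions were PCR-amplified and Illumina-sequenced. The interaction score compares variant frequency between input and selection as a log change, computed in log2 with a pseudocount of 1 for absent variants.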

[2] = target: PUM1 PUF domain R1-KRD (Homo sapiens, UniProt Q14671 828-1176, S863K;Q867D)
How it was run: as §1

[3] = target: PUM1 PUF domain R1-HRR (Homo sapiens, UniProt Q14671 828-1176, S863H;Q867R)
How it was run: as §1

[4] = target: PUM1 PUF domain R1-NGR (Homo sapiens, UniProt Q14671 828-1176, S863N;R864G;Q867R)
How it was run: as §1

[5] = target: PUM1 PUF domain R5-KYG (Homo sapiens, UniProt Q14671 828-1176, C1007K;R1008Y;Q1011G)
PUM1 PUF domain R5-KYG, sequence (Q14671 828-1176 C1007K/R1008Y/Q1011G): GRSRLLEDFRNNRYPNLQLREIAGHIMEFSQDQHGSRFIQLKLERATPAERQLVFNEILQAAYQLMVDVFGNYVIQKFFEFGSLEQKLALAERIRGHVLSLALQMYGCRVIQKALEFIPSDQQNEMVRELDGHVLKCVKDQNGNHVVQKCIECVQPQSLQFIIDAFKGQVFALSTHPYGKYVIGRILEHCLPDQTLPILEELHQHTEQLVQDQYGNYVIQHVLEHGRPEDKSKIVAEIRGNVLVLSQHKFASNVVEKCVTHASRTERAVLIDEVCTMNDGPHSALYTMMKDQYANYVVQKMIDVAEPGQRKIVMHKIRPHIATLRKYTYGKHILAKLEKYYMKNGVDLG
How it was run: as §1

[6] = target: PUM1 PUF domain R5-DFG (Homo sapiens, UniProt Q14671 828-1176, C1007D;R1008F;Q1011G)
How it was run: as §1

[7] = target: PUM1 PUF domain R5-SNG (Homo sapiens, UniProt Q14671 828-1176, C1007S;R1008N;Q1011G)
How it was run: as §1

[8] = target: PUM1 PUF domain R4-WAT (Homo sapiens, UniProt Q14671 828-1176, N971W;H972A;Q975T)
How it was run: as §1

[9] = target: PUM1 PUF domain R4-SMR (Homo sapiens, UniProt Q14671 828-1176, N971S;H972M;Q975R)
How it was run: as §1

[10] = target: PUM1 PUF domain R7-GSR (Homo sapiens, UniProt Q14671 828-1176, S1079G;N1080S;E1083R)
How it was run: as §1

[11] = target: PUM1 PUF domain R7-LER (Homo sapiens, UniProt Q14671 828-1176, S1079L;N1080E;E1083R)
How it was run: as §1

[12] = target: PUM1 PUF domain R7-RRG (Homo sapiens, UniProt Q14671 828-1176, S1079R;N1080R;E1083G)
How it was run: as §1

[13] = target: PUM1 PUF domain R3-YCV (Homo sapiens, UniProt Q14671 828-1176, C935Y;R936C;Q939V)
How it was run: as §1

## GGCUAGAACUAGUGGAUCCCCCGGCGCCCGGCGGCUCGAGCCCGGGUAAGCGUAAAUAGUCUGCAUGCCGCCGGGCGCCAUGCCUGCAGGUCGACUCUAGAAAACAUG
[1]
  binding signal: 5.91 log2 enrichment (interaction score)

## GGCUAGAACUAGUGGAUCCCCCGGCGCCCGGCGGCUCGAGCCCGGGUAAGUGUAAAUCGUCUGCAUGCCGCCGGGCGCCAUGCCUGCAGGUCGACUCUAGAAAACAUG
[2]
  binding signal: 3.37 log2 enrichment (interaction score)
[3]
  binding signal: 2.84 log2 enrichment (interaction score)
[4]
  binding signal: 4.09 log2 enrichment (interaction score)

## GGCUAGAACUAGUGGAUCCCCCGGCGCCCGGCGGCUCGAGCCCGGGUAAGUGUGAAUAGUCUGCAUGCCGCCGGGCGCCAUGCCUGCAGGUCGACUCUAGAAAACAUG
[5]
  binding signal: 2.74 log2 enrichment (interaction score)

## GGCUAGAACUAGUGGAUCCCCCGGCGCCCGGCGGCUCGAGCCCGGGUAAGUGUCAAUAGUCUGCAUGCCGCCGGGCGCCAUGCCUGCAGGUCGACUCUAGAAAACAUG
[5]
  binding signal: 5.55 log2 enrichment (interaction score)
[6]
  binding signal: 2 log2 enrichment (interaction score)

## GGCUAGAACUAGUGGAUCCCCCGGCGCCCGGCGGCUCGAGCCCGGGUAAGUGUUAAUAGUCUGCAUGCCGCCGGGCGCCAUGCCUGCAGGUCGACUCUAGAAAACAUG
[7]
  binding signal: 3.2 log2 enrichment (interaction score)
[6]
  binding signal: 6.17 log2 enrichment (interaction score)

## GGCUAGAACUAGUGGAUCCCCCGGCGCCCGGCGGCUCGAGCCCGGGUAAGUGUACAUAGUCUGCAUGCCGCCGGGCGCCAUGCCUGCAGGUCGACUCUAGAAAACAUG
[8]
  binding signal: 2.53 log2 enrichment (interaction score)
[9]
  binding signal: 2.97 log2 enrichment (interaction score)

## GGCUAGAACUAGUGGAUCCCCCGGCGCCCGGCGGCUCGAGCCCGGGUAAGUUUAAAUAGUCUGCAUGCCGCCGGGCGCCAUGCCUGCAGGUCGACUCUAGAAAACAUG
[10]
  binding signal: 4.22 log2 enrichment (interaction score)
[11]
  binding signal: 3.41 log2 enrichment (interaction score)
[12]
  binding signal: 4.6 log2 enrichment (interaction score)

## GGCUAGAACUAGUGGAUCCCCCGGCGCCCGGCGGCUCGAGCCCGGGUAAGUGUAAGUAGUCUGCAUGCCGCCGGGCGCCAUGCCUGCAGGUCGACUCUAGAAAACAUG
[13]
  binding signal: 2.69 log2 enrichment (interaction score)
